Assay outcomes: PubChem, National Center for Advancing Translational Sciences (NCATS)
Sfp PPTase inh: qHTS Assay for Inhibitors of Bacillus subtilis Sfp phosphopantetheinyl transferase (PPTase). 4'-phosphopantetheinyl transferase ffp (Bacillus subtilis), Q9F4F7. Biochemical Sfp PPTase activity, qHTS. Potency, µM, inactives show largest response in the series, negative = inhibition, hits mostly inhibitors. 310,000 compounds, 3.5% hits;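 also: the enzyme is Sfp with the accession as filed and its product quenches rhodamine fluorescence; 0% = enzyme reaction without inhibitor and -100% = no enzyme wells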
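With Hepes-Na pH 7.6 buffer containing 10 mM MgCl2, Sfp (15 nM) modified BHQ-2-YbbR (12.5 uM) using rhodamine-CoA (5 uM). Two reads 30 minutes apart at 525/598 nm yielded each well's rate.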
HP1b chromo inh: HTS for Inhibitors of HP1-beta Chromodomain Interactions with Methylated Histone Tails; Chromobox protein homolog 1 (Homo sapiens), P83916; AlphaScreen HP1-beta / biotin-H3K9me3 peptide binding; Potency, µM (doses to about 114 µM), for the others: at the top dose activity change, negative = inhibition, usual class: inhibitors; 390,000 compounds, 0.56% hits; also: nearly all actives have a fitted effect of over 70% in size
Target sequence (P83916 whole entry, looked up): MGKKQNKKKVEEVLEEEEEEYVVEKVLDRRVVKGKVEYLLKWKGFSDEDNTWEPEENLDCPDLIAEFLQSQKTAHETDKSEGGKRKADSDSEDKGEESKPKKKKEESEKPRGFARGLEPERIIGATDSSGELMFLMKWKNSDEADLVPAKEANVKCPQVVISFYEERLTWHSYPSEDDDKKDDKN
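Compound inhibition of the preformed complex between 50 nM HP1-beta and 50 nM biotinylated H3K9me3 peptide was read by AlphaScreen. Buffer was PBS pH 7.4 with 0.01% Tween-20. Incubations ran 30 min at room temperature, with 10 ug/mL donor/acceptor beads.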
BAZ2B inh: qHTS Assay for Inhibitors of BAZ2B; AlphaScreen BAZ2B-H3K14Ac peptide displacement; Potency, µM (highest dose often 114 µM), for inactives: at the highest dose activity change, negative = inhibition, actives largely listed as inhibitors; 360,000 compounds, 4.4% hits; AID 504333, 2011; also: % is scaled to controls: 0 for no effect and ±100 for the full control effect; nearly all actives have a fitted effect of over 60% in size
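In this displacement format the biotinylated H3(5-23) peptide acetylated at Lys14 serves as ligand at 50 nM, with BAZ2B at 50 nM in PBS pH 7.4 containing 0.01% Tween-20. Donor and acceptor beads are 10 ug/mL final.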
JMJD2A Tudor inh: qHTS Assay for Inhibitors of JMJD2A-Tudor Domain; AlphaScreen JMJD2A-Tudor / H3K4me3 peptide binding; Potency, µM (series often up to 114 µM), inactives show at the top dose activity change, negative = inhibition, hits mostly inhibitors; 390,000 compounds, 4.4% hits; AID 504339, 2011; also: % is scaled to controls: 0 for no effect and ±100 for the full control effect; nearly all actives have a fitted effect of over 50% in size
L3MBTL1 block: qHTS Assay for the Inhibitors of L3MBTL1 | AlphaScreen L3MBTL1–H3K9me1 peptide binding | Potency, µM (highest dose often 57.1 µM), for the others: at the highest dose activity, negative = inhibition, most hits filed as inhibitors | 230,000 compounds, 0.66% hits; also: % is scaled to controls: 0 for no effect and ±100 for the full control effect; nearly all actives have a fitted effect of over 60% in size
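AlphaScreen proximity signal between nickel-chelate acceptor and streptavidin donor beads (final 10 ug/mL) reports binding of 50 nM L3MBTL1 to 75 nM biotin-H3 K9me1 peptide; complex incubated with compounds 30 min at room temperature; cefsulodin titration as control.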
G9a inh: qHTS Assay for Inhibitors of Histone Lysine Methyltransferase G9a; Histone-lysine N-methyltransferase EHMT2 (Homo sapiens), Q96KQ7; G9a H3K9 monomethylation, AlphaScreen, 2 h; Potency, µM (titrated, usually from 102 µM), without a hit: at the top dose activity, negative = inhibition, most hits filed as inhibitors; 350,000 compounds, 8.8% hits; also: % is scaled to controls: 0 for no effect and ±100 for the full control effect; nearly all actives have a fitted effect of over 75% in size
Target sequence (Q96KQ7 913-1193 limits assumed): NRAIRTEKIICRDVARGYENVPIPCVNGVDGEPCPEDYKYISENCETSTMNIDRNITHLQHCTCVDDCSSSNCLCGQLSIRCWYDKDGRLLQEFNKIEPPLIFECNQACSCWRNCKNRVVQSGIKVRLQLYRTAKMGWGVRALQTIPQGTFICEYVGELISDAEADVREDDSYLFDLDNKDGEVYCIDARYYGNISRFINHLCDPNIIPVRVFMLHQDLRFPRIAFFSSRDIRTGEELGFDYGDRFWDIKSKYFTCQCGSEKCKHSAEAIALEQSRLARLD
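G9a (20 nM) preincubated 15 min RT with compounds, then 500 nM biotinylated H3K9 peptide and 20 uM SAM added; 2 h RT reaction. Monomethyl-H3K9 product detected by AlphaScreen with anti-H3K9me1 antibody, streptavidin donor and anti-rabbit IgG acceptor beads.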
Starred values were filed as active, the others as inactive; ? = inconclusive; nt = no result given; [ ] = another dose, or the depositor's remark. An excerpt weighted towards active compounds, which were near 12% of everything screened. Calls follow the shape of the dose curve; as a rule, active = well fitted curve in the direction sought with a large enough effect; inconclusive = small, poorly fitted or top-dose-only effect, or another doubt; inactive = no such curve, though single readings can be large; an effect the other way counts as inactive or inconclusive. Potency is read from the fitted curve at half-maximal effect.

SMILES	Sfp PPTase inh	HP1b chromo inh	BAZ2B inh	JMJD2A Tudor inh	L3MBTL1 block	G9a inh
C[C@H](NC(=O)CNC(=O)[C@@H](NC(=O)[C@H](Cc1ccccc1)NC(=O)CNC(=O)CNC[C@@H](N)Cc1ccccc1)[C@@H](C)O)C(=O)N[C@@H](CCCN=C(N)N)C(=O)N[C@@H](CCCCN)C(=O)N[C@@H](CO)C(=O)N[C@@H](C)C(=O)N[C@@H](CCCN=C(N)N)C(=O)N[C@@H](CCCCN)C(N)=O	13%	nt	nt	nt	nt	nt
Oc1ccc(N=Nc2ccc3c(c2)OCCO3)c(O)c1	10%	-35%	?	40µM*	nt	?
Oc1c(I)cc(Cl)c2cccnc12	-1%	4%	40µM*	79µM*	?	35µM*
COc1ccc(C(NC(=O)C(C)C)c2ccc3cccnc3c2O)cc1 (centres undefined)	8%	46%	45µM*	-26%	nt	nt
CCOc1ccc(/C(O)=C2/C(=O)C(=O)N(CCOCCO)C2c2ccccc2)cc1 (centres undefined)	10%	21%	-14%	-32%	8%	?
O=C(CSc1nc2c([nH]c3ccccc32)c(=O)n1-c1ccc(F)cc1)N1CCCc2ccccc21	nt	0%[57 µM]	3%	-14%	nt	10%[59 µM]
COC(=O)CSC1=NS(=O)(=O)c2ccccc21	3.5µM*	-17%	-21%	16µM*	14%	1.4µM*
COc1cc(C(=O)N2CCN(C3CCCCC3)CC2)cc(OC)c1OC	-18%	?	?	56µM*	15%	nt
Cc1cccc2sc(N(Cc3cccnc3)C(=O)c3cccs3)nc12	nt	71%	10%	5%	nt	0%[59 µM]
CCOC(=O)c1ccc(OCC2c3cc(OC)c(OC)cc3CCN2C(=O)Cc2ccc(OC)c(OC)c2)cc1 (centres undefined)	nt	-10%	-37%	?	nt	?
O=C(NCc1n[nH]c(=S)n1-c1cccc(Cl)c1)c1ccc(S(=O)(=O)N2CCCC2)cc1	?	19%	?	89µM*	-1%	?
O=C(c1ccc(Cl)cc1)c1oc2ccccc2c1CS(=O)c1ccccc1 (centres undefined)	45µM*	-4%	-35%	?	-7%	?
Cc1ccc(C(=O)O/N=C\c2ccc(N3CCOCC3)c([N+](=O)[O-])c2)cc1	9%	?	-25%[57.1 µM]	-5%	-2%	25%
CC(C)(C)c1ccc(C(=O)NCC(=O)OCc2cc(=O)n3nc(C4CC4)sc3n2)cc1	nt	16%	-6%	-30%	nt	30%[59 µM]
O=C(NC1(C(=O)NC2CCCCC2)CCCCC1)c1ccccn1	14%	-5%	?	-15%	nt	?
CC(C)CCNCC(=O)NC(c1ccccc1)c1ccccc1	-4%	13%	56µM*	32µM*	30%	5.6µM*
CCN(c1ccc(NC(=O)CCNC(=O)c2ccco2)cc1)C(C)C	-4%	-8%	-30%	-34%	-7%	5µM*
Cc1cccc(OCC(=O)Nc2ccccc2N2CCCCC2)c1C	nt	127%	38%	44%	19%	22%
CNc1oc(-c2ccc(F)cc2)nc1S(=O)(=O)c1ccccc1	15%	54%	7%	-5%	nt	45µM*
CC1(C)CC(=O)C2=C(C1)c1c(ccc3ccccc13)NC2c1cc([N+](=O)[O-])cc([N+](=O)[O-])c1O (centres undefined)	4µM*	?	50µM*	56µM*	-26%	?
CN1CCc2c(sc3c2C(=O)NC(/C=C\c2ccccc2)N3)C1 (centres undefined)	-4%	?	-29%	?	-23%	?
CC1(C)CC(=O)N(Cc2ccccc2)C(=O)C1	8%	40%	2%	-8%	7%	8%
Cc1ccc(C2Cc3cc(O)c(O)cc3CN2)cc1 (centres undefined)	nt	?	nt	8.9µM*	nt	nt
O=C(O)C1CCN(Cc2ccccn2)CC1	0%	-20%	?	?	32%	25µM*
CCOc1ccc(NC(=O)Cn2c(=O)n(Cc3ccc4c(c3)OCO4)c(=O)c3ccc(C(=O)NC4CCCCC4)cc32)cc1	nt	19%	nt	-12%	nt	-6%[59 µM]
SMILES	Sfp PPTase inh	HP1b chromo inh	BAZ2B inh	JMJD2A Tudor inh	L3MBTL1 block	G9a inh
CCNC(=O)c1sc(=S)n(-c2ccc(C)cc2)c1N	56µM*	?	-30%	-19%	nt	32µM*
Cc1cc(C)nc(SCC(=O)c2cc3ccccc3oc2=O)n1	18µM*	35%	-34%	-21%	-3%	?
CCc1cc2ccc(C)cc2nc1SCC(=O)N1CCN(C(=O)c2ccco2)CC1	?	?	?	89µM*	nt	?
O=c1cnc2cnc(Oc3cccc(Cl)c3)nc2n1Cc1ccc(F)cc1	-5%	nt	nt	nt	nt	-4%[12.7 µM]
COc1cc(/C=N/NC(=O)c2ccc3c(c2)OCCO3)c(Br)c(Br)c1O	-19%	-10%[57 µM]	-27%	-14%	nt	45µM*
COc1cc2c(cc1OC)C(c1ccc(SC)cc1)CC(=O)N2 (centres undefined)	89µM*	-5%	?	?	-15%	nt
CCC(C)(C)c1ccc(CC(C)CN2C[C@@H](C)O[C@@H](C)C2)cc1 (some centres undefined)	-5%	nt	nt	nt	nt	12%[12.7 µM]
COC(=O)c1cccc(N2C(=O)C(Cl)=C(N3CCOCC3)C2=O)c1	-25%	62%	-9%	-32%	1%	50µM*
CCc1ccccc1N(CC(=O)NC(C)(C)C)C(=O)CCC(=O)Nc1ccccn1	7%	45%	15%	-4%	4%	nt
CC(C)CSc1oc(-c2ccco2)nc1S(=O)(=O)c1ccc(Br)cc1	nt	46%	-1%	17%	nt	10%[59 µM]
CC(=O)Nc1cccc(NC(=O)C(=O)NCC(c2ccco2)N2CCc3ccccc32)c1 (centres undefined)	nt	?	50µM*	56µM*	-14%	50µM*
CC(=O)Nc1ccc(C)c(NC(=S)Nc2ccc(F)cc2)c1	-9%	49%	-7%	6%	3%	nt
COc1cc(/C=C2\C(=N)N3N=C(C(C)C)SC3=NC2=O)ccc1OCCOc1ccc(NC(C)=O)cc1	1%	61%	-15%	-13%	nt	?
COC(=O)C(Cc1cncn1COCc1ccccc1)NC(=O)OC(C)(C)C (centres undefined)	-21%	13%	79µM*	?	-6%	28µM*
Cc1cc(OCc2cc(C(=O)N(C)CCCN3CCOCC3)no2)cc(C)c1Cl	-8%	19%	-18%	89µM*	nt	-3%
CCN(CC)c1ccc(/C=C(/C#N)C(=O)NCc2ccccc2)o1	-7%	-18%	-32%	-12%	5%	11µM*
COc1cccc(N2C(=O)C(O)=C(C(C)=O)C2c2ccc(OC)c(OC)c2)c1 (centres undefined)	-16%	-2%	?	?	nt	?
Cc1ccc(C(=O)N2NC(c3ccccc3F)C3C(=O)N(c4cccc(C)c4)C(=O)C32)cc1 (centres undefined)	11%	39%	-30%	-16%	-12%	?
CC(=O)c1ccc(N2CCN(C(=O)C3CCCN(c4ncnc5c4nc4n5CCCCC4)C3)CC2)cc1 (centres undefined)	2%	27%	?	-13%	nt	nt
CC(C)NC(=O)c1onc(CSc2nc3ccccc3[nH]2)c1C(=O)NC(C)C	11%	-7%	-30%	-29%	4%	50µM*
